From PubChem BioAssay
HT1080-NT tox: kills 2HG-producing HT-1080-NT fibrosarcoma cells | HT-1080-NT fibrosarcoma viability, CellTiter-Glo ATP luminescence, 48 h | Potency, µM (doses to about 46.1 µM), inactives show top-dose activity, negative = less viability, usual class: cytotoxic | 1.6% of 360,000 active;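 further: NT is the 2HG producing partner of a matched IDH1 knockdown line; potency means the concentration at half of the fitted maximal effect; 0% = DMSO-treated cells and -100% = media-only wells without cells; nearly all actives have a fitted effect of over 55% in size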
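A 48-hour cytotoxicity screen used HT-1080-NT cells plated 2 hours before compound delivery. ATP-based CellTiter-Glo luminescence measured viability, normalized to DMSO and no-cell controls.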
TDP1 cell noCPT: qHTS for Inhibitors of human tyrosyl-DNA phosphodiesterase 1 (TDP1): qHTS in cells in absence of CPT | DT40 Tdp1-/- hTDP1 cells, no CPT, ATP luminescence, 48 h | Potency, µM (titrated, usually from 46.2 µM), without a hit: at the highest dose activity change, negative = growth inhibition, most hits filed as inhibitors | 15% of 420,000 active | AID 686978, 2013; further: potency means the concentration at half of the fitted maximal effect; nearly all actives have a fitted effect of over 55% in size
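No-CPT arm: Tdp1-/-;hTDP1 DT40 cells (400/well) plus compounds, incubated ≥48 hr at 37 °C. Readout CellTiter-Glo luminescence.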
IL-1B inflam inh: inflammasome signaling inhibition, IL-1 beta readout. activity change, % at 57.5 µM. 4.7% of 360,000 active. THP-1 LPS/ATP IL-1B secretion, AlphaLISA, 16 h; hits give low values. AID 743279; in the data active means activity change below about -50%; inconclusive means mostly about -30% to -49%
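Secreted IL-1B measured by AlphaLISA bead assay after 16 h compound exposure of THP-1 cells; compounds (final up to 57.5 uM) added 1 h before LPS (250 ng/mL) and ATP (1.25 mM) stimulation; lower signal means less secretion.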
ALOX12 inh: blocks human arachidonate 12S-lipoxygenase. P18054. purified 12hLO, xylenol orange hydroperoxide absorbance. Potency, µM (titrated, usually from 108 µM), inactives show at the highest dose activity change, negative = inhibition, most hits filed as inhibitors. 1.1% of 580,000 active. AID 1671190; further: potency means the concentration at half of the fitted maximal effect
Target sequence (P18054 whole entry, looked up): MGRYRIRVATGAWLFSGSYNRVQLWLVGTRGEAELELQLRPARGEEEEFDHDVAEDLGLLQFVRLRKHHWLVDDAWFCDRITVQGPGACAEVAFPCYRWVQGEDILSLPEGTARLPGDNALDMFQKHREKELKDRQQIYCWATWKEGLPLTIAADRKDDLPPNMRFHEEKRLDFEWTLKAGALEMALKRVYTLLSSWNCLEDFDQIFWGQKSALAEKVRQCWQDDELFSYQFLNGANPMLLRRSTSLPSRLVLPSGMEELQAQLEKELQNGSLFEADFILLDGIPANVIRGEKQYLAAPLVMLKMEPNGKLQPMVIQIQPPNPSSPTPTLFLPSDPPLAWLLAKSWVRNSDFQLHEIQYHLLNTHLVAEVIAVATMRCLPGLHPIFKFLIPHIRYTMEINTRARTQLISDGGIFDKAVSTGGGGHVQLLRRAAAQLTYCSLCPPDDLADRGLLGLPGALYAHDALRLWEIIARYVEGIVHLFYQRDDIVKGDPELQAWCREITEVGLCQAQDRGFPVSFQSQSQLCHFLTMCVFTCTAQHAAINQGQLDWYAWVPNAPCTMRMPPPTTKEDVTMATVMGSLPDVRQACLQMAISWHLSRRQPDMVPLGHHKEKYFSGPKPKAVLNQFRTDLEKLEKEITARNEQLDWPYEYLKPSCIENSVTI
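Purified human 12hLO at 150 nM in 25 mM Hepes, 0.01% Triton X-100, pH 7.0, preincubated 15 min at room temperature with compound. Reaction started with 40 uM arachidonic acid, 30 min at room temperature. Hydroperoxide measured by Fe-xylenol orange, 573/405 nm absorbance ratio.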
HT1080 IDH1KD tx: HT-1080 IDH1 knockdown cell toxicity (counter line); 2% of 360,000 active; HT-1080 IDH1 knockdown viability, ATP luminescence, 48 h; Potency, µM (doses to about 46.1 µM), inactives show at the top dose activity, negative = toxicity, usual class: cytotoxic; AID 686971;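 further: potency means the concentration at half of the fitted maximal effect; 0% = DMSO wells and -100% = cell-free medium wells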
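Viability of IDH1-knockdown HT-1080 fibrosarcoma cells was assessed by CellTiter-Glo after 48 h at 37 °C with titrated compound; concentration-effect curves were classified by fit quality and response size.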
TDP1 cell CPT: growth inhibition of DT40 Tdp1-/-;hTDP1 cells with camptothecin (screen for TDP1 inhibitors). chicken DT40 Tdp1-/-;hTDP1 cells + 20 nM CPT, ATP luminescence, 48 h. Potency, µM (series often up to 46.2 µM), without a hit: at the highest dose activity change, negative = growth inhibition, hits mostly inhibitors. 12% of 420,000 active. AID 686979; further: potency means the concentration at half of the fitted maximal effect; nearly all actives have a fitted effect of over 55% in size
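Chicken DT40 Tdp1-/- cells complemented with human TDP1, 400 cells/well, exposed to compounds plus 20 nM camptothecin for at least 48 h at 37 C; viability read as ATP content by CellTiter-Glo luminescence.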
* hit, by the source's call; i = inactive; u = inconclusive; x = no result given; [ ] = another dose, or the depositor's remark. Shown is part of a subset that was picked to be rich in hits. Unless noted, the call rests on the fitted dose curve; in most records, active means well fitted curve in the direction sought with a large enough effect; inconclusive means small, poorly fitted or top-dose-only effect, or another doubt; inactive means no such curve, though single readings can be large; an effect the other way counts as inactive or inconclusive. Unless noted, on the % scale 0 is the no-effect control and ±100 the full control effect.

SMILES	HT1080-NT tox	TDP1 cell noCPT	IL-1B inflam inh	ALOX12 inh	HT1080 IDH1KD tx	TDP1 cell CPT
CCOC(=O)C1CN(S(=O)(=O)c2ccc(Cl)cc2)c2cc(S(=O)(=O)CC)ccc2O1 (configuration not stated)	5.8%	0.9%	-22.6	-29.8%	2.5%	15.2%
Cc1ccsc1/C=N/NC(=O)c1ccccc1	x	x	x	44.3%	x	x
COc1ccccc1NC(=O)Nc1nc(C(N)C2CCCCC2)cs1 (configuration not stated)	16.4µM*	14.6µM*	x	6.3%	u	23.1µM*
CC(C)C(=O)Nc1c(-c2cccc(Cl)c2)c(=O)c2ccccc2n1C	0.4%	23.1µM*	8.2	i	-1.0%	18.4µM*
CCN(C(=O)c1cn(C)c(=O)c2cc(OC)c(OC)cc12)c1ccccc1C	1.0%	-11.0%	27.4	-6.8%	4.0%	8.3%
Cc1ccc(S(=O)(=O)C2(C(=O)NCc3ccc4c(c3)OCO4)CC2)cc1	1.1%	18.4µM*	17.1	35.8%	-0.3%	u
Cc1cc(C)cc(CN2CCC(C(=O)NCC(F)(F)F)CC2)c1	x	x	x	-54.0%	x	x
CC(C)(C)S(=O)N1Cc2cc(C(=O)N3CCOCC3)nc(-c3cccc(Br)c3)c2[C@H]1CCO (some centres not stated)	11.2%	-23.2%	13.6	5.01µM*	11.8%	-28.7%
C=CCO[C@@H]1C[C@H]2C(=O)Nc3ccc(-c4ccc(OC)cc4)cc3C(=O)N2C1	x	x	x	-2.8%[176 µM]	x	x
CCCOc1ccc(C2c3c(oc4ccccc4c3=O)C(=O)N2c2nnc(C(C)C)s2)cc1 (configuration not stated)	x	-1.6%	x	u	x	-2.6%
CC(C)(C)S(=O)N1Cc2cc(C(=O)NCCCN3CCOCC3)nc(-c3cccc(-c4cc5ccccc5o4)c3)c2[C@@H]1CCO (some centres not stated)	u	18.4µM*	-8.6	-23.6%	u	13µM*
CCOc1ccc(NC(=O)c2sc3nc4c(cc3c2N)CN(Cc2ccccc2)CC4)cc1	x	u	x	-0.8%	x	u
COc1ccc(C(=O)CC(=O)c2ccc(OC)cc2)cc1	-15.9%	-11.9%	-3.6	10.5%	-1.0%	1.8%
Cc1cccc[n+]1C1C(c2ccc([N+](=O)[O-])cc2)C(C#N)=C(C(=C=[N-])C#N)NC1(O)C1CC1 (configuration not stated)	-7.6%	-24.7%	33.4	-12.8%	2.1%	10.7%
N#C/C(=C/c1ccc(Br)cc1)Sc1ccc(Br)cc1	x	x	x	-12.5%	x	x
COC(=O)N/N=C\c1ccccc1OC/C=C/c1ccccc1	u	u	-64.6*	x	u	u
C[C@H](CO)N1C[C@H](C)[C@H](CN(C)Cc2ccncc2)OCc2ccccc2-c2c(n(C)c3ccccc23)C1=O	-2.3%	16.4µM*	17.7	0.3%	-2.4%	25.9µM*
O=C(N1CCC2(CC1)[C@H](O)C[C@@H]2OCCO)C1(c2ccccc2)CCCC1	x	x	x	4.9%	x	x
COc1cccc(-c2nc(N3CCOCC3)cc3c2CN(C)C3=O)c1	x	x	x	-6.3%[176 µM]	x	x
CNC(=O)CC1C(=O)N(c2ccc(Cl)cc2)C(=S)N1CCc1ccc(OC)c(OC)c1 (configuration not stated)	-28.7%	9.2µM*	-50.4*	-28.3%	-21.0%	u
CCN1CCN(c2ccc(NC(=O)c3ccc(F)cc3)cc2Cl)CC1	17.0%	20.8%	0.0	18.8%	7.7%	8.0%
Cc1ccc(S(=O)(=O)N2CCN(C(=O)[C@H](Cc3ccccc3)NC(=O)c3ccco3)CC2)cc1C	-2.6%	16.4µM*	-5.9	22.5%	-13.5%	u
CCc1ccc(C(=O)c2cncc(Br)c2)cc1	1.0%	8.2µM*	-16.7	27.2%	3.7%	10.3µM*
CCCCCCCCC(=O)N/N=C/c1ccccn1	u	u	22.7	26.1%	0.0%	18.4µM*
O=C(COC(=O)Cc1ccccc1F)Nc1ccc(SC(F)F)cc1	20.4%	-15.0%	-2.2	-24.3%	16.2%	8.0%
SMILES	HT1080-NT tox	TDP1 cell noCPT	IL-1B inflam inh	ALOX12 inh	HT1080 IDH1KD tx	TDP1 cell CPT
CC(C)(C)n1nnnc1C(c1cccs1)N(Cc1ccc(Cl)cc1)CC1CCCO1 (configuration not stated)	-25.7%	16.4µM*	0.0	0.0%	u	20.6µM*
CCOC(=O)c1c(C)c(C(=O)NCc2ccccc2OC)c(C)n1C	-18.4%	12.6µM*	4.2	12.6%	-28.3%	u
CCc1nc(CN2CCN(c3ccc(C(F)(F)F)cn3)CC2)c(C)[nH]1	u	6.51µM*	-0.3	0.0%	-13.3%	11.6µM*
Cc1ccc(C(=O)OCC(=O)NC2CCCC(C)C2C)cc1S(=O)(=O)N1CCCCC1 (configuration not stated)	-17.6%[9.24 µM]	u	9.2	-17.9%	-2.7%	20.6µM*
Cc1ccc(C)n1-c1nnc(N2CCCC(C(=O)NCc3cccc(Cl)c3)C2)s1 (configuration not stated)	x	11.6µM*	x	-17.0%	x	20.6µM*
N#CC1=C(N)Oc2c(c(=O)[nH]c3ccccc23)C1c1cccc(Cl)c1Cl (configuration not stated)	x	x	x	40.4%	x	x
O=C1CCN(C(=O)c2cccc3[nH]ccc23)CCCCCCN1	x	x	x	23.7%	x	x
Cc1cc2c3c(c1)C(C)CC(C)(C)N3C(=O)C2=O (configuration not stated)	-4.7%	u	-2.0	1.1%	-11.0%	23.1µM*
COC(=O)[C@@]1(Cc2ccc(F)cc2)[C@H]2c3cc(C(=O)N(C)C)n(Cc4ccccn4)c3C[C@H]2CN1C(=O)c1ccccc1	-2.6%	u	0.4	8.6%	-3.1%	u
Cc1cc(S(=O)(=O)Nc2ccc(C(F)(F)F)cc2)sc1C(=O)O	x	x	x	44.7%	x	x
COc1ccccc1N1CCN(C(=O)CCS(=O)(=O)c2cc(Br)cc3c2N(C(C)=O)CC3)CC1	x	u	x	-24.4%	x	u
COc1ccc(-c2cc(C(=O)NCCN3CCOCC3)c3ccccc3n2)cc1	-2.9%	u	-12.2	0.0%	-18.0%	-24.0%
N=C1N=C(N)c2cc3ccccc3cc21	x	24.3µM*	x	3.6%[57.4 µM]	x	u
C=CCN(CC=C)C(=O)C1(Oc2cccnc2C)CCNCC1	x	x	x	23.5%	x	x
